From ChEMBL document CHEMBL3988442, “University of Dundee, Small-Polar-MMV Screening Library” (2021)
For some of these results: Results with a measured potency or affinity are listed apart.

Columns and labels:
Set-up in all cases: scale not given: direction of the effect not stated beside the values
[1] = target: Protein translocase subunit SecA (Escherichia coli (strain K12)) (UniProt P10408); test: Assay to Identify E. coli SecA ATPase Inhibitors; assay type: functional; details: 30 µM
[2] = target: T1, Ubiquitin-activating enzyme e1, putative (Leishmania donovani (strain BPK282A1)) (UniProt E9BSI1); test: Leishmania donovani Ubiquitin Activating Enzyme (LdE1); assay type: functional; details: 30 µM
T1 sequence (whole entry): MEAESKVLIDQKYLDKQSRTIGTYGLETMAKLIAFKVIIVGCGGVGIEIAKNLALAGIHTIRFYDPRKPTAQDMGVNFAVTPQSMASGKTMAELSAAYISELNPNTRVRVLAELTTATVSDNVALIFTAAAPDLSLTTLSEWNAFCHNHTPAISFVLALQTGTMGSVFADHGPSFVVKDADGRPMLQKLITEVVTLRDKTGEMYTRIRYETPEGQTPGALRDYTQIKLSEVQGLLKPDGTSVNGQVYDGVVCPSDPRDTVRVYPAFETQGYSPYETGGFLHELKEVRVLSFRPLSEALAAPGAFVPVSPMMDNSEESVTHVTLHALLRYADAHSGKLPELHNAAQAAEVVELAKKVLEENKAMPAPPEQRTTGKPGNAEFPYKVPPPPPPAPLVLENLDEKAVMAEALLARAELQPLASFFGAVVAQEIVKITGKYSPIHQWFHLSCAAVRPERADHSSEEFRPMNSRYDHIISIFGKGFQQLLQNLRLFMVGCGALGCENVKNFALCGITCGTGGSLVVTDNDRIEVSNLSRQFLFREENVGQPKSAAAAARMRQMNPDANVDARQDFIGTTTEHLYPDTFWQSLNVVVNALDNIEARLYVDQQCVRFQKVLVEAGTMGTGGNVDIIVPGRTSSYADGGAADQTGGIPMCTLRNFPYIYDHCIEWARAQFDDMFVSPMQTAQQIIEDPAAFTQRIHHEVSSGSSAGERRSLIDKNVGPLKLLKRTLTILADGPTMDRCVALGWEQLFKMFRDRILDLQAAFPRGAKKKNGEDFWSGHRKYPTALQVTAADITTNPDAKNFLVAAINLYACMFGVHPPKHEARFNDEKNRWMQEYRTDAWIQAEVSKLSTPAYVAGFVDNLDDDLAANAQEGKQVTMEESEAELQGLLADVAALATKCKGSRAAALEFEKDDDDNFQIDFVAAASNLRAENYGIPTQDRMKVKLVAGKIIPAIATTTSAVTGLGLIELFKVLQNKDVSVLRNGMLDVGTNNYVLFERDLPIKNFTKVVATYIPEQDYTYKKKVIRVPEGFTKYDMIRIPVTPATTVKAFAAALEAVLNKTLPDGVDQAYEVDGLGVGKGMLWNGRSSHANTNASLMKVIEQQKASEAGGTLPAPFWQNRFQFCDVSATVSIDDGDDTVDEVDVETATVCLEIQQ

[3] = target: AMP-activated protein kinase, AMPK (Homo sapiens) (UniProt P54646+O43741+P54619+Q9UGJ0+Q9Y478+Q13131+Q9UGI9); test: AMP-dependent Kinase enzyme assay. An in vitro enzyme assay that detects ADP turnover that is directly proportional to AMPK activity. This uses naive AMPK that is activated during the assay with MK-8722; assay type: functional; details: 30 µM
[4] = target: Sialic acid-binding Ig-like lectin 9 (Homo sapiens) (UniProt Q9Y336); test: Hs-Siglec9 ALPHAscreen SOP 20170721; details: 10 µM
Trypanosoma cruzi = test: Trypanosoma cruzi phosphomannomutase and mannose-1-phosphate guanylyltransferase assay; assay type: functional; details: 10 µM
[5] = target: T2, Arginase-2, mitochondrial (Homo sapiens) (UniProt P78540); test: in vitro enzyme assay to detect the production of urea directly proportional to the activity of Arginase II; assay type: functional; details: 33.3 µM; further: in the data most compounds retested in dose-response had high values
T2 sequence (whole entry): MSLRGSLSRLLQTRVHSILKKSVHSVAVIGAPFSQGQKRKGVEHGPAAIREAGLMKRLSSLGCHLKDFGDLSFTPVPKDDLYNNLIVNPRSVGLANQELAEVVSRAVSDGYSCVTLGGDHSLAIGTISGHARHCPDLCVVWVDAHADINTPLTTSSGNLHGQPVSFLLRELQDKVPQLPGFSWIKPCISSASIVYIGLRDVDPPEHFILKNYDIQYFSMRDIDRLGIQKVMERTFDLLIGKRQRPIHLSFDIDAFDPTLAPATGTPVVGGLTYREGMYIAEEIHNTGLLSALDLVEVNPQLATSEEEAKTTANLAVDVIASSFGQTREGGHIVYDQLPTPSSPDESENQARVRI

[6] = target: T3, Proteasome subunit beta (Trypanosoma cruzi) (UniProt O96673); test: Trypanosoma cruzi proteasome chymotrypsin-like activity (TcProtChymo) assay.; further: in the data most compounds retested in dose-response had high values; assay type: functional; details: 9.37 µM
T3 sequence (whole entry): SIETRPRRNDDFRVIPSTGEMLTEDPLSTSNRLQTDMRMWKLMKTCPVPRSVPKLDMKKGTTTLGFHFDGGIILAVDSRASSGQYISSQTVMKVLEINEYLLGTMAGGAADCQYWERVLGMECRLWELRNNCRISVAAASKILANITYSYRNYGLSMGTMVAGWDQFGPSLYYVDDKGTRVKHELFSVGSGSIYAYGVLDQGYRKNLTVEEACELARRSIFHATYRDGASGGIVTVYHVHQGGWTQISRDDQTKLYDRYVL

Homo sapiens = species on record: Homo sapiens; test: To identify inhibition of the IFN signalling (Jak-Stat) pathway via expression of an eGFP reporter gene under the control of an IFN-stimulated response element (ISRE) containing MxA promoter.; assay type: functional; details: 30 µM
[7] = target: T4, Tyrosyl-tRNA synthetase, putative (Trypanosoma cruzi (strain CL Brener)) (UniProt Q4DSP6); test: Trypanosoma cruzi tyrosyl tRNA synthetase (TcYRS) _High Tyrosine SOP; assay type: functional; details: 30 µM; further: in the data most compounds retested in dose-response had high values
T4 sequence (whole entry): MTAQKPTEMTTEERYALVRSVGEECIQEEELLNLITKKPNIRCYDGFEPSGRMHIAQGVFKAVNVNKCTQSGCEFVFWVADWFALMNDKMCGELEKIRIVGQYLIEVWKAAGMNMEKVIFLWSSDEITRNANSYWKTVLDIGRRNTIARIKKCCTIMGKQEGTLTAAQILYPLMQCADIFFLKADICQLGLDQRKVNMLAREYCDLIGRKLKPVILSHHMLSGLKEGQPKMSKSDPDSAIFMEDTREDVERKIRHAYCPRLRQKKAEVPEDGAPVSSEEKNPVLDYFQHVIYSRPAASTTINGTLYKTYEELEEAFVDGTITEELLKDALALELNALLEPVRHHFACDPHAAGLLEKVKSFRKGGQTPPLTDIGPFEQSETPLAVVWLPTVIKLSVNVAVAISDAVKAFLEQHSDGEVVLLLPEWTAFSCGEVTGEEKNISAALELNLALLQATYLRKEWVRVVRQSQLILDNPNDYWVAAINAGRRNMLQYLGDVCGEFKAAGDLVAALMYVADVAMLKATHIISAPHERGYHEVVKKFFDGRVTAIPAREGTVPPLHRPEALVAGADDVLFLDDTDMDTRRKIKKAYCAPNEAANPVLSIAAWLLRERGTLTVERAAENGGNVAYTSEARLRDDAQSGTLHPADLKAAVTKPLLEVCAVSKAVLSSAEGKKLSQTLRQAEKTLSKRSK

[8] = target: T4, Tyrosyl-tRNA synthetase, putative (Trypanosoma cruzi (strain CL Brener)); test: Trypanosoma cruzi tyrosyl tRNA synthetase (TcYRS) SOP; assay type: functional; details: 30 µM
[9] = target: Chromo domain-containing protein 1 (Saccharomyces cerevisiae (strain ATCC 204508 / S288c) (Baker's yeast)) (UniProt P32657); test: ScCHD-1 Enzyme Inhibition Assay; assay type: functional; details: 30 µM; further: in the data most compounds retested in dose-response had high values
Chain of Chromo domain-containing protein 1 (Saccharomyces cerevisiae (strain ATCC 204508 / S288c) (Baker's yeast)) (P32657 whole entry, the tested form may be a part): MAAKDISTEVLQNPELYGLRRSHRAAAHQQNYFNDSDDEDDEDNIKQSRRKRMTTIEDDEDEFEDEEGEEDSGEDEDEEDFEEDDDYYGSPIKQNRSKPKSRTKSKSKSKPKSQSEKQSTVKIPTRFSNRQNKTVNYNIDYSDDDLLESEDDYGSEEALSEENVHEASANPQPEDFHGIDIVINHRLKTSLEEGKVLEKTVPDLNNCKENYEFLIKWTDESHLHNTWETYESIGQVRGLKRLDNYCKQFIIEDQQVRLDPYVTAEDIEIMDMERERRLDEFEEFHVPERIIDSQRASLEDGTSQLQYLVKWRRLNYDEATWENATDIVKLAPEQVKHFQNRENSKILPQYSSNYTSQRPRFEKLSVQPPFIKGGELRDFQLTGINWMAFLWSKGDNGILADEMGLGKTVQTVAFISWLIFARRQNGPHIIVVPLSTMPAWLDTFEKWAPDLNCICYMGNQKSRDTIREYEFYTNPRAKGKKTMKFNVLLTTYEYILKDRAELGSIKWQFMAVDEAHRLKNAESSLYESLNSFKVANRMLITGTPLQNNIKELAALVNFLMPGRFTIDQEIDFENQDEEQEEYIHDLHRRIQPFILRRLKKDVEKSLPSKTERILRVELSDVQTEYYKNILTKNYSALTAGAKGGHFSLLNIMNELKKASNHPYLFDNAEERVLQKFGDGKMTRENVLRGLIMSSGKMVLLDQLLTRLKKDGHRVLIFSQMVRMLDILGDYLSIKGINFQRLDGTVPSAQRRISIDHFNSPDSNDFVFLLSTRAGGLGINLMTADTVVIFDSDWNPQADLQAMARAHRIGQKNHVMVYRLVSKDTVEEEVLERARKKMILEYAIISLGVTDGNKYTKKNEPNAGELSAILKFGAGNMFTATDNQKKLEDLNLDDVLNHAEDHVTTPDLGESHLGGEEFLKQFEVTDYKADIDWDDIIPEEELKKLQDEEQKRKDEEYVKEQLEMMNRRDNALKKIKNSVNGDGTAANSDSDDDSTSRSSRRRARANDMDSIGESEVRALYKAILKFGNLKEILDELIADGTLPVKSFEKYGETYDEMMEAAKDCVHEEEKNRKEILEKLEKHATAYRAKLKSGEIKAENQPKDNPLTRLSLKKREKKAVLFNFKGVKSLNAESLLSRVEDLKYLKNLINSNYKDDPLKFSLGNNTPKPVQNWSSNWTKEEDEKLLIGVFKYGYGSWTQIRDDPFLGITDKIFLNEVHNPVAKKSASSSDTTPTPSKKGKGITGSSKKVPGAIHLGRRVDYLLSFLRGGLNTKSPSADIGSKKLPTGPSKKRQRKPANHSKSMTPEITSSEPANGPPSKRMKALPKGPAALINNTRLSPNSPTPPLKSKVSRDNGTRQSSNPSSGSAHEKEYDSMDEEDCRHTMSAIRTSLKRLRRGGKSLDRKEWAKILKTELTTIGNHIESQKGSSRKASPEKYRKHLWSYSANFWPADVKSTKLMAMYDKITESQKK

Chain of Sialic acid-binding Ig-like lectin 9 (Homo sapiens) (Q9Y336 whole entry): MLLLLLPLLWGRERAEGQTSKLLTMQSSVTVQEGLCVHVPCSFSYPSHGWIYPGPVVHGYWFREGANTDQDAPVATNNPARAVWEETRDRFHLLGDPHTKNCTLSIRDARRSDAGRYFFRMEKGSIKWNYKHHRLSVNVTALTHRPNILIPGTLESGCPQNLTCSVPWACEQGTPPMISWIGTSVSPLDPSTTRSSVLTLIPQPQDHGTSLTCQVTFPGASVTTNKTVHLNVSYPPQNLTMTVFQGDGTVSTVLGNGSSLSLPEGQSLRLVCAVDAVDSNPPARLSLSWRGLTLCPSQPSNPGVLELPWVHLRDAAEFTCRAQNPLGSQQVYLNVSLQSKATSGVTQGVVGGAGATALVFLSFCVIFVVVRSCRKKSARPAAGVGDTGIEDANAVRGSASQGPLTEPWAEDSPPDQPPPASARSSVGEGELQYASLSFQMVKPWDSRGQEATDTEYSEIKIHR
Chain of Protein translocase subunit SecA (Escherichia coli (strain K12)) (P10408 whole entry): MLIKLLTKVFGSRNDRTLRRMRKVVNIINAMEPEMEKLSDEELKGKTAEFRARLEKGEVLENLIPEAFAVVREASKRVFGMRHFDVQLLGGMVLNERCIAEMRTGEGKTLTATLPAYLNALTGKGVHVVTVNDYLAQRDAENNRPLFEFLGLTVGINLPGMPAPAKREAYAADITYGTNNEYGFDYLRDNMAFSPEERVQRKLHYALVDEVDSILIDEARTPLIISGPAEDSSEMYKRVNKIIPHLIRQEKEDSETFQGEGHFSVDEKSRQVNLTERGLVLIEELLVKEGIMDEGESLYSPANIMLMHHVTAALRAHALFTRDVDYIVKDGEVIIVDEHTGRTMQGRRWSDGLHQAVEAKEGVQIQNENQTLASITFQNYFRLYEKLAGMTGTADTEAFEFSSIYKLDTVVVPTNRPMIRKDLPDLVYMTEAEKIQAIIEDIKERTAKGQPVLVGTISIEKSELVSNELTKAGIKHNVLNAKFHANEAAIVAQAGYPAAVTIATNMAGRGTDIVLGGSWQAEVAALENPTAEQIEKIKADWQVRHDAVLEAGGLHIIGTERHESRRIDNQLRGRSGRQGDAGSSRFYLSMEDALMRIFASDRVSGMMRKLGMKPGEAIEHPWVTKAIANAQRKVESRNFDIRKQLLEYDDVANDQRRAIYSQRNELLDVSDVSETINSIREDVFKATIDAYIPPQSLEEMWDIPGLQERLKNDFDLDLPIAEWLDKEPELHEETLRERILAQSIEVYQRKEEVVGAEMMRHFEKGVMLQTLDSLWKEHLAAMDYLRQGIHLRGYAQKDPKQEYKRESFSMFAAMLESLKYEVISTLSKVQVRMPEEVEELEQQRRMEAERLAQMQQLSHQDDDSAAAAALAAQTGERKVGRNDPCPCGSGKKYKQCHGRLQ

| SMILES | Percent Effect [1] [%] | Percent Effect [2] [%] | Percent Effect [3] [%] | Percent Effect [4] [%] | Percent Effect (Trypanosoma cruzi) [%] | Percent Effect [5] [%] | Percent Effect [6] [%] | Percent Effect (Homo sapiens) [%] | Percent Effect [7] [%] | Percent Effect [8] [%] | Percent Effect [9] [%] |
| --- | --- | --- | --- | --- | --- | --- | --- | --- | --- | --- | --- |
| Cc1ccc(C(O)CNC(=O)NCc2nc(C)cs2)cc1 (stereo unspecified) | -1.18 | 5.41 | 2.46 | 3.69 | -6.56 | 1.43 | 12.9 | 5.94 | 2.65 | 12.2 | -3.85 |
| CC(C)N1CCOCC2(CN(Cc3ccco3)CCO2)C1 (stereo unspecified) | -0.00842 | -5.48 | 2.81 | 4.65 | -2.58 | 2.4 | 13.8 | 3.21 | 2.08 | 8.64 | 0.188 |
| O=C(c1cccnc1)N1CC[C@H](OCC2CC2)[C@@H]1Cc1cccnc1 | -0.924 | 13.3 | 5.44 | -0.245 | -4.44 | -43.2 | 2.73 | -15.6 | 1.04 | -10 | -6.48 |
| Cc1ccccc1C(=O)Nc1cnn(CC(=O)NC2CCCC2)c1 | -4.39 | 0 | -22.8 | 4.85 | 1.98 | 1.6 | 20.5 | 6.03 | 7.29 | 11.1 | -0.609 |
| COc1ccc(S(=O)(=O)NCc2cccnc2N(C)C)cc1F | -1.87 | 20.2 | -8.9 | -2.51 | 2.74 | 6.08 | 4.18 | 21.9 | 8.37 | 24.1 | -5.49 |
| CN(CCCNc1cc(N2CCCC2CO)ncn1)S(C)(=O)=O (stereo unspecified) | -2.02 | 8.22 | -20.8 | 7.67 | -1.96 | 1.82 | 16.3 | 8.58 | 2.15 | 7.5 | -5.59 |
| CCc1nnc2n1CCN(C(=O)c1ccc(-c3ccco3)nc1C)C2 | -6.22 | 17.7 | -3.04 | 13.8 | 5.57 | -2.28 | 12.5 | 2.35 | 10.3 | 16.5 | -9.52 |
| Cc1noc(C)c1CNc1cc(N2CCCC2CO)ncn1 (stereo unspecified) | -2.84 | 6.33 | -25.2 | 4.54 | 1.54 | 1.5 | 1.03 | -8.87 | 0 | 12.7 | -23.1 |
| Cc1nccc(CN2CCC(c3nnsc3S(C)(=O)=O)CC2)n1 | -3.04 | 6.76 | 5.68 | 4.24 | -3.75 | -1.16 | 8.89 | 16.8 | 3.23 | 11.7 | -12 |
| COc1ccc(CS(=O)(=O)CC(=O)NCc2ccccc2F)cc1F | -3.22 | 7.89 | 5.57 | -2.07 | -2.63 | 8.28 | 17.2 | -0.495 | 4.25 | 5.2 | -2.98 |
| CCc1c(C)nc2n(c1=O)CC(C(=O)Nc1ccccc1F)CS2 (stereo unspecified) | -5.58 | 18.2 | -0.318 | 8.95 | 0.888 | -1.94 | 7.83 | 9.05 | 6.35 | 16.7 | -4.84 |
